Screening data (PubChem BioAssay)
Shown is part of a subset that was picked to be rich in hits.
Sfp inh: qHTS Assay for Inhibitors of Bacillus subtilis Sfp phosphopantetheinyl transferase (PPTase); 4'-phosphopantetheinyl transferase ffp (Bacillus subtilis), Q9F4F7; Biochemical Sfp PPTase activity, qHTS; Potency, µM, most hits filed as inhibitors; actives 3.5% (n = 310,000); AID 1490, 2009;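 note: the enzyme is Sfp with the accession as filed and its product quenches rhodamine fluorescence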
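Step 1, compound plus 15 nM Sfp-PPTase, 15 min, room temperature. Step 2, add rhodamine-CoA (5 uM) and BHQ-2-YbbR (12.5 uM). Step 3, read 525/598 nm fluorescence at 0 and 30 min.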
12-LOX inh: Primary qHTS assay for inhibitors of human arachidonate 12S-lipoxygenase (ALOX12): Round 2 | purified 12hLO, xylenol orange hydroperoxide absorbance | Potency, µM (titrated, usually from 108 µM), actives largely listed as inhibitors | actives 1.1% (n = 580,000) | Polyunsaturated fatty acid lipoxygenase ALOX12 (Homo sapiens), P18054 | AID 1671190, 2021
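Purified human 12hLO at 150 nM in 25 mM Hepes, 0.01% Triton X-100, pH 7.0, preincubated 15 min at room temperature with compound. Reaction started with 40 uM arachidonic acid, 30 min at room temperature. Hydroperoxide measured by Fe-xylenol orange, 573/405 nm absorbance ratio.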
VDR inh: Inhibitors of the vitamin D receptor (VDR): qHTS. Vitamin D3 receptor (Homo sapiens), P11473. VDR-SRC2-3 peptide fluorescence polarization, 2 h. Potency, µM, usual class: inhibitors. actives 0.93% (n = 400,000). AID 504847, 2011
Target sequence (P11473 whole entry, looked up): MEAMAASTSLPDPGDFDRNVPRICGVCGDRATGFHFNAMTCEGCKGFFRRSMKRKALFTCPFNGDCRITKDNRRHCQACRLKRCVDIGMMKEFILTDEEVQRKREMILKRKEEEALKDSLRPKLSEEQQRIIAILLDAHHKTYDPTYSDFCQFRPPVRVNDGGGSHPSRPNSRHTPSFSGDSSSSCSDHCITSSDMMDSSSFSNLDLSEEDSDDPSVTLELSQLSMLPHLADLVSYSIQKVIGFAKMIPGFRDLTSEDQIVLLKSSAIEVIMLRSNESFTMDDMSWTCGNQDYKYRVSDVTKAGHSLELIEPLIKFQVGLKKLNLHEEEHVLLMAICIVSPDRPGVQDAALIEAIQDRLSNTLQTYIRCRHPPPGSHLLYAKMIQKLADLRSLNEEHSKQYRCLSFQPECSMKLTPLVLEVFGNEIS
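Fluorescence polarization assay measuring small-molecule disruption of VDR binding to the coregulator peptide SRC2-3. Compounds were pin-transferred (23 nl) into the reagent mix and incubated 2 h at room temperature before reading.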
Glioma ERSR ind: qHTS for Inducers of the Endoplasmic Reticulum Stress Response (ERSR) in Human Glioma: qHTS | U87-MG GRP78 promoter luciferase reporter, 16 h | Potency, µM, most hits filed as activators | actives 0.02% (n = 420,000); note: series mostly up to about 76 µM; nearly all actives have a fitted effect of over 35% in size
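Stably transfected U87-MG glioma cells carrying a GRP78-based luciferase sensor; 16 h compound incubation. Luminescence end-point read 10 min after Bright-Glo addition at room temperature.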
G9a block: qHTS Assay for Inhibitors of Histone Lysine Methyltransferase G9a | G9a H3K9 monomethylation, AlphaScreen, 2 h | Histone-lysine N-methyltransferase EHMT2 (Homo sapiens), Q96KQ7 | AID 504332, 2011 | Potency, µM (doses to about 102 µM), usual class: inhibitors | actives 8.8% (n = 350,000); note: nearly all actives have a fitted effect of over 75% in size
Target sequence (Q96KQ7 913-1193 limits assumed): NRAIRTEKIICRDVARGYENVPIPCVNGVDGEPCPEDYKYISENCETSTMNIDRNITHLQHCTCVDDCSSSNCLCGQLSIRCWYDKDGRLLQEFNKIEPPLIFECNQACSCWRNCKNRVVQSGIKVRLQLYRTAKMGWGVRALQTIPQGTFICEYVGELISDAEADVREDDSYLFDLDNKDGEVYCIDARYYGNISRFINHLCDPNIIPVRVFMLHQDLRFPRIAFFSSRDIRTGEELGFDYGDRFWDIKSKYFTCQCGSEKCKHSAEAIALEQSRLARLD
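Quantitative HTS format: methyltransferase activity on a biotin-tagged H3K9 peptide is measured by AlphaScreen, using a rabbit anti-monomethyl-H3K9 antibody with streptavidin donor and anti-IgG acceptor beads. Final levels are 20 nM enzyme, 500 nM peptide, 20 uM SAM; 2 h RT.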
A number is an active result; i = inactive; ? = inconclusive; nt = no result given; [ ] = remark or other dose. Calls come from the whole dose curve; as a rule, active = well fitted curve in the direction sought with a large enough effect; inconclusive = small, poorly fitted or top-dose-only effect, or another doubt; inactive = no such curve, though single readings can be large; an effect the other way counts as inactive or inconclusive.

SMILES	Sfp inh	12-LOX inh	VDR inh	Glioma ERSR ind	G9a block
COc1ccc(OCc2ccc(-c3nc(C#N)c(NCc4ccccc4)o3)o2)cc1	nt	i	i	i	?
N#Cc1nc(-c2ccc(S(=O)(=O)N3CCCCC3)cc2)oc1NCCCN1CCOCC1	nt	i	nt	nt	nt
CCn1c(Cc2cccc3ccccc23)nnc1SCC(=O)Nc1nccs1	i	i	i	i	10µM
O=C1/C(=C\c2cc(Br)cc(Br)c2O)SC(=S)N1Cc1ccccc1	63µM	nt	50µM	i	i[2.33 µM]
O=C(N(c1ccccn1)c1ccccn1)C12CC3CC(CC(C3)C1)C2	i	?	i	i	79.4µM
COc1cc(C(=O)NCC(c2cccnc2)N2CCc3ccccc32)cc(OC)c1OC (configuration not stated)	nt	i	i	i	i
O=C(Cn1ncn2c(cc3ccccc32)c1=O)NCc1ccco1	22.4µM	i	i	i	?
O=S(=O)(c1ccc(-c2nc3ccccc3s2)cc1)N1CCCCCC1	nt	i	nt	nt	nt
CC1=C(C(=O)Nc2ccccc2)C(c2ccccc2[N+](=O)[O-])NC(=O)N1 (configuration not stated)	20µM	i	i	i	?
Cc1cc(C)c(NC(=O)CN2CCN(C)CC2)c(C)c1	i	i	i	i	i
CN(C)CCN(C(=O)c1cccc(N2C(=O)CCC2=O)c1)c1nc2ccc(Br)cc2s1	i	?	i	i	?
CCn1ccc2cc(S(=O)(=O)N3CCC(C(=O)NCc4ccco4)CC3)ccc21	nt	i	nt	nt	nt
Cc1cccc(NC(=O)Cn2cnc3c2c(=O)n(C)c(=O)n3C)c1C	nt	i	nt	nt	nt
Cc1ccc(NS(=O)(=O)c2cc(C(=O)N3CCN(CCO)CC3)ccc2C)cc1	nt	i	i	i	2µM
CCOC(=O)c1sc(NC(C)=O)nc1C	56µM	i	i	i	?
Cc1cc(C)cc(-n2ccnc2SCC(=O)Nc2cccc3ccccc23)c1	nt	i	i	i	13µM
CCOc1cc(-c2ccc3c(c2)OCO3)cc(=O)c2c(C)oc(C)c12	31.6µM	nt	nt	nt	?
Cc1ccccc1C(=O)N1CCC2(CC1)NC(=O)N(c1cccc(F)c1)N2	nt	1.8µM	nt	nt	nt
Cc1occc1-c1nnc(SCC(=O)N2CCOCC2)n1CC(C)C	i	i	i	i	i
O=C(Nc1cccnc1)c1ccc(N2CCOCC2)c([N+](=O)[O-])c1	i	?	i	i	i
O=C(N/N=C/c1ccc(-c2ccc(S(=O)(=O)Nc3ncccn3)cc2)o1)c1cc2ccccc2cc1O	50µM	13µM	i	i	?
CCN1CCN(c2ccc(NC(=O)c3ccc4c(c3)[nH]c(=O)n4Cc3ccc(F)cc3)cc2)CC1	i	i	i	i	50.1µM
O=C(CCC(=O)Nc1ccc(Cl)cc1Cl)N/N=C/c1c2ccccc2cc2ccccc12	nt	i	nt	nt	nt
CN(C)c1ccc(C(CNC(=O)c2ccccc2)N2CCc3ccccc32)cc1 (configuration not stated)	nt	i	i	i	13µM
COc1cc(/C=C/C(=O)OCC(=O)NCc2ccco2)ccc1OC(F)F	i	i	i	i	40µM
SMILES	Sfp inh	12-LOX inh	VDR inh	Glioma ERSR ind	G9a block
COc1ccc2cc(C(c3nnnn3Cc3ccccc3)N3CCCCCC3)c(=O)[nH]c2c1 (configuration not stated)	?	?	i	i	12.6µM
Cc1ccccc1C(=O)N1CCC(N(Cc2csc(-c3cccs3)n2)S(C)(=O)=O)CC1	nt	i	nt	nt	nt
CCOC(=O)C1(CCOc2ccccc2)CCN(Cc2ccncc2)CC1	45µM	i	i	i	nt
COc1cc(OC)c(C2CC(=O)Nc3ccc4ccccc4c32)cc1OC (configuration not stated)	nt	i	?	i	?
Oc1ccccc1CN1CCC(n2cc(-c3ccc(F)cc3)nn2)CC1	nt	i	nt	nt	nt
COc1cccc(NC(=S)N(CCc2c(C)[nH]c3ccc(C)cc23)Cc2cccs2)c1	i	?	i	i	i
CC(C)C(=O)c1cn(CC(=O)O)c2ccccc12	i	i	i	i	i
CC1(C)N([O-])C2=C(c3ccccc3C2=O)[N+](=O)C1(C)C	i	?	?	?	79µM
Cc1ccc(NC(=O)C(C)SCc2nc3sc(C)c(C)c3c(=O)[nH]2)nc1 (configuration not stated)	nt	i	i	i	14µM
CC1(CCc2ccccc2)NC(=S)N(c2ccc(Cl)cc2)N1 (configuration not stated)	i	?	i	i	10µM
CCN(CC)c1ccc(NS(=O)(=O)c2ccc3c(c2)CCCN3C(C)=O)c(C)c1	nt	i	i	i	11.2µM
CC(=O)Nc1ccc(NC(=O)Nc2cccc(C)c2C)cc1	i	i	i	i	i
COCCCNC(=O)c1cc(-c2ccncc2)nc2ccc(S(=O)(=O)N3CCOCC3)cc12	nt	i	nt	nt	nt
COc1ccc(C(CNC(=O)c2cccc3c(=O)c(C)c(-c4ccccc4)oc23)N(C)C)cc1 (configuration not stated)	nt	i	nt	nt	nt
Fc1ccc2c(c1)C1C=CCC1C(c1cc3c(cc1Br)OCO3)N2 (configuration not stated)	?	?	i	i	i[12.7 µM]
CC1=C2C(=O)CC(c3cccc(Cl)c3)CC2=Nc2ccccc2N1 (configuration not stated)	nt	i	nt	nt	nt
Cc1cc(=S)c2cccc(C)c2[nH]1	35µM	i	i	i	56µM
CCOC(=O)C1Nc2ccc(Br)cc2C2C=CCC12 (configuration not stated)	28.2µM	?	?	i	3.55µM
NNC(=O)c1cccc(Cn2cc(Br)c([N+](=O)[O-])n2)c1	i	?	i	i	39.8µM
O=C(O)CC(NCc1ccco1)C(=O)OCCc1ccccc1 (configuration not stated)	i	?	i	i	32µM
COc1ccc(-c2cn(/N=C/c3ccc(Cl)cc3Cl)c(N)n2)cc1	i	i	i	i	35µM
CCCN(Cc1nc2cc(Cl)ccc2c(=O)[nH]1)C(=O)c1cc(OC)c(OC)c(OC)c1	nt	i	nt	nt	nt
CC(O)CC(C(=O)NNc1ccccc1)C(=O)NNc1ccccc1 (configuration not stated)	i	?	i	i	3.2µM
N#C/C(=C(/O)CSc1nnc(Cc2cccs2)n1C1CCCCC1)c1nc2ccccc2[nH]1	i	i	i	i	?
CCCCNS(=O)(=O)c1ccc2nc(SCC(N)=O)[nH]c2c1	i	i	i	i	i
SMILES	Sfp inh	12-LOX inh	VDR inh	Glioma ERSR ind	G9a block
O=C(CSc1ncccc1C(=O)O)NC12CC3CC(CC(C3)C1)C2	?	22µM	i	i	32µM
COC(=O)c1ccc2nc(NC(=O)CSCC(=O)OCC(=O)c3ccccc3)sc2c1	i	i	i	i	7.9µM
COc1ccc(C(=O)c2c(N)c(-c3nc4ccccc4[nH]3)c3ccccn23)cc1	nt	i	nt	nt	nt
N#CC(=Nc1cccc(F)c1)C1=C(O)c2ccccc2C1=O	nt	i	nt	i	nt
CCC(C)(C)NC(=O)Cc1nn(C)c(=O)c2ccccc12	nt	i	nt	nt	nt
O=C(Cc1ccc(S(=O)(=O)N2CCOCC2)s1)N1CCN(S(=O)(=O)c2ccc(Cl)cc2)CC1	nt	i	i	i	i[12.7 µM]
Cc1cccc(NC(=O)CNC(=O)CCc2nc3sc4c(c3c(=O)[nH]2)CCCC4)c1C	nt	10µM	i	i	50µM
